Data published in PubChem BioAssay (NCI).
The panel holds about 83,000 compounds, 20% with a hit somewhere; the sample as a whole holds those more often.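 Assay: single dose, 48 h. Readout: percent growth (0 = no net growth; negative = cell death). Active: <10.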 Values without a mark were called inactive. Activity calls are given as the source filed them.

The compounds below were run on SK-MEL-28 melanoma (assay: NCI-60 one-dose screen, 48 h (100 = growth as untreated, 0 = no growth, -100 = all killed)). Details: 10 µM unless noted.
Method: Growth inhibition of the SK-MEL-28 human tumor cell line is measured as a screen for anti-cancer activity. Cells are grown in 96 well plates and exposed to the test compound for 48 hours. Compounds are tested at a single concentration, which is 10^-5 M for most compounds. The reported endpoint is percent growth (GI% or GIPRCNT), where numbers from 0 - 100% represent growth inhibition, and numbers from -100% - 0 represent cell death. For example, a value of 40 represents 60% growth inhibition. A value of 0 means no net growth occurred over the course of the experiment. A value of -40 indicates 40% of cells at the beginning of the experiment died by the end of the experiment. A value of -100 means all cells are dead at the end of the experiment.
NCI-60 Human Tumor Cell Lines Screen was performed using the standard one-dose NCI protocol, which is described in more detail at https://dtp.cancer.gov/discovery_development/nci-60/default.htm.
Compounds with GIPRCNT values below 10 were considered active. Activity score was based on GIPRCNT using the following formula: […]
Score is 0 for GIPRCNT values of 100 or above, 50 for GIPRCNT values of 0, and 100 for GIPRCNT values of -100.

Row | SMILES | growth
1 | N=C(N)c1ccc(-c2ccc(-c3ccc(Cl)cc3Cl)s2)cc1 | 105%
2 | COc1ccc(C2=C(Nc3ccc(C(=O)Nc4ccccc4)cc3)C(=O)N(C)C2=O)cc1 | 111%
3 | O=C(O)CCCN1C(=O)/C(=C/c2cn(-c3ccccc3)nc2-c2ccc([N+](=O)[O-])cc2)SC1=S | 49.4%
4 | CSc1nc2ncc([N+](=O)[O-])c(=O)n2[nH]1 | 105%
5 | [O-]/[N+](=C\c1ccc(-n2cc(Cc3ccccc3Cc3cn(-c4ccc(/C=[N+](/[O-])c5ccccc5)cc4)nn3)nn2)cc1)c1ccccc1 | 110%
6 | CNC(=O)c1ccccc1Oc1nc(Nc2cc(OC)c(OC)c(OC)c2)ncc1Br | 80.5%
7 | COc1ccc(/C=C(\C#N)n2nnc3cc(F)c(F)cc32)cc1 | 58.1%
8 | CCCCCN1C(=O)/C(=c2\sc3n(c2=O)C2C(NN=3)N(CC)C(=O)N2CC)c2ccccc21 (stereo not given) | 19.2%
9 | CN(C)CCNC(=O)c1ccc(-c2nc3ccc4[nH]ncc4c3c3c2C2CCC3C2)cc1 (stereo not given) | 46.6%
10 | O=C1Nc2ccccc2/C1=C/c1cccn1CCCCn1c2ccccc2c(=O)c2ccccc21 | 105%
11 | CSc1nc2ccccc2cc1/C=[N+](\[O-])c1ccccc1 | 93.8%
12 | C#Cc1c2c(c(OC)c3c1OCO3)[C@H]([C@H]1OC(=O)c3c1ccc(OC)c3OC)N(C)CC2 | 95.1%
13 | O=c1scc(-c2ccc(C(F)(F)F)cc2)s1 | 102%
14 | CC(=O)/C(=C\c1c(-c2ccccc2)[nH]c2ccccc12)S(C)(=O)=O | 34.4%
15 | CCOC(=O)C#Cc1c(C(=O)OCC)nnn1Cc1ccc([N+](=O)[O-])cc1 | 87%
16 | Cc1cccc(/C=C/c2c(C(=O)/C=C/c3ccccc3)c(C)nc3ccccc23)c1 | -61.8% (active)
17 | O=C(c1ccccc1)c1ccc(C2CCCCC2)cc1 | 103%
18 | CCOC(=O)NC(C)C | 119%
19 | CCOc1ccccc1Cn1ccnc1CCc1c(Cl)c(O)cc(O)c1C(=O)OC | 96.6%
20 | Cc1[nH]c(C(=O)Nc2ccc(C(=O)N3CCN(c4cc5c(cc4F)c(=O)c(C(=O)O)cn5C4CC4)CC3)cc2OC(C)C)c(Cl)c1Cl | 86.6%

Row | SMILES | growth
21 | CCOC(=O)[C@@H]1CSC(CC)=C(C(=O)O)N1 | 101%
22 | COc1ccc(OC)c(-c2nc(SCC(=O)c3ccc(C#N)cc3)[nH]c(=O)c2C#N)c1 | 102%
23 | Cn1ccnc1C(=O)/C=C/c1ccc(C(=O)Nc2ccccc2O)cc1 | 73.4%
24 | N#Cc1c(-c2ccccc2)[nH]c2ncc(-c3ccccc3)n2c1=O | 102%
25 | CCc1ccccc1-n1c(-c2ccc(OC)cc2)cc(-c2ccc(OC)cc2)c(C#N)c1=O | 98.7%
26 | Cc1nc2sc(C(=O)Nc3cccc(Br)c3)c(N)c2cc1C(O)c1ccccc1 (stereo not given) | 61.9%
27 | COc1ccc(F)cc1/C=C/C(=O)/C=C(/C=C/c1cc(F)ccc1OC)OB(F)F | 48.1%
28 | c1ccc(Cn2cc3c(c2)-c2oncc2CC3)cc1 | 53.9%
29 | CCN(CC)CC(O)COc1c(Br)c(Br)c(Br)c2c1OC(C)(C)C2 (stereo not given) | 64%
30 | CC(=O)N1N=C(c2ccc(Nc3nc(Nc4ccccc4)nc(Nc4ccccc4)n3)cc2)CC1c1cccc([N+](=O)[O-])c1 (stereo not given) | 115%
31 | Cc1ccc(C(=O)c2ccc(CC(=O)N/N=C/c3ccccc3O)n2C)cc1 | 84.3%
32 | O=S(=O)(Nc1cc(Cl)ccc1Cl)c1ccc(-c2cnc(C3CC3)o2)cc1 | 63.2%
33 | O=C(Nn1c2c(sc1=NC1CC1)C(=O)c1ccccc1C2=O)c1cc2ccc1CCc1ccc(cc1)CC2 | 40.2%
34 | NC(=O)C(=O)c1ccccc1NC=O | 101%
35 | COCCOc1cc2ncnc(N3CCN(c4ncc(S(=O)(=O)N5CCCCC5)cn4)CC3)c2cc1OCCOC | 112%
36 | COc1ccc(C(C)=O)cc1S(=O)(=O)Nc1c(N)nc(SC)[nH]c1=O | 109%
37 | COC1=CC(c2ccc[nH]2)=N/C1=C\c1[nH]c(C)c(C)c1CCC(=O)OCc1ccccc1 | -32.6% (active)
38 | CSc1nc2ccccc2cc1/C=C1/C=C(c2ccccc2)NC1=O | 92.6%
39 | CCc1ncnc2c1ccn2C(C)c1ccc(OC)c(F)c1 (stereo not given) | 66.5%
40 | COc1cccc(/C=C2\COc3ccc(O)c(O)c3C2=O)c1 | 32.1%
